Screening results as filed in PubChem BioAssay.
This is a sample that favours compounds with a hit; in the whole collection about 3.7% have one here.
tim10-1 inh: growth inhibitors of tim10-1 mutant yeast, primary screen, luminescence, uHTS | 330,000 tested, 2.2% active | S. cerevisiae tim10-1 ts strain growth, BacTiter-Glo, 24 h | inhibition, % at 20 µM;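 active = inhibition of at least 40%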;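 note: mutant grown at 25 °C; 0% = DMSO wells with yeast and 100% = wells holding no yeast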
NALP3 yeast inh: NALP3 inflammasome inhibitors in reconstituted yeast, primary screen, luminescence, uHTS; Yeast reconstituted NLRP3/ASC/caspase-1, beta-gal luminescence, 24 h; inhibition, % at 10 µM; 330,000 tested, 0.39% active;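 active = inhibition of 50% or more; inactive = inhibition below 50%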;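 note: plate controls were induced DMSO wells for no effect and uninduced yeast grown without galactose for full effect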
PfHsp90 yeast 2: growth inhibition of PfHsp90-expressing yeast, primary screen, antimalarial PfHsp90 inhibitor project, S. cerevisiae, BacTiter-Glo luminescence, single point, set 2; BacTiter-Glo ATP, 48 h; yeast lacking PDR1 and PDR3 efflux regulators; inhibition, % at 9.4 µM; 310,000 tested, 0.32% active;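 active = every replicate shows inhibition above about 80%, whatever the replicate mean, limit read from the data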;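 note: 0% = DMSO neutral controls and 100% = 20 µM radicicol positive controls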
tim23-1 inh: growth inhibitors of tim23-1 mutant yeast, primary screen, luminescence, uHTS; S. cerevisiae tim23-1 growth, BacTiter-Glo luminescence, 24 h; 330,000 tested, 1.3% active; inhibition, % at 20 µM;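 active = growth inhibition of the mutant yeast at or above 50%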;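 note: temperature-sensitive mutant grown at 25 °C; plate controls were DMSO-treated mutant yeast for no effect and medium wells lacking yeast for full effect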
TIM10 inh: growth inhibitors of isogenic TIM10 control yeast, primary screen, counter-screen for tim10-1 yeast inhibitor project, luminescence, uHTS; inhibition, % at 10 µM; 330,000 tested, 1.4% active; S. cerevisiae TIM10 strain growth, BacTiter-Glo luminescence, 24 h;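 active = inhibition of 40% or more at the single tested concentration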;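 note: wild-type TIM10 isogenic control strain grown at permissive 25 °C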
tim10 confirm: growth inhibitors of wild-type TIM10 yeast, confirmation, counter-screen for tim10-1 synthetic lethality project, single concentration, luminescence, S. cerevisiae | shares compounds with TIM10 inh | S. cerevisiae tim10 strain growth, BacTiter-Glo luminescence, 24 h | inhibition, % at 10 µM | 4,600 tested, 63% active | AID 463215, 2010;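 active = inhibition of yeast growth at or above a set limit in either of two replicates at 10 µM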;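 note: this counterscreen used the strain with wild-type TIM10; 0% = yeast with DMSO and 100% = medium wells lacking yeast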
tim23-1 confirm: tim23-1 mutant yeast growth inhibitors, confirmation, luminescence, single concentration; AID 463218, 2010; S. cerevisiae tim23-1 growth, BacTiter-Glo luminescence, 24 h; shares compounds with tim23-1 inh; 4,400 tested, 83% active; inhibition, % at 20 µM;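 active = inhibition above about 39% in either of two replicate wells at 20 µM, limit read from the data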;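 note: temperature-sensitive tim23-1 mutant grown at 25 °C; 0% = DMSO wells with yeast and 100% = medium wells without yeast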
An asterisk follows results filed as active; nt = no result given.

SMILES	tim10-1 inh	NALP3 yeast inh	PfHsp90 yeast 2	tim23-1 inh	TIM10 inh	tim10 confirm	tim23-1 confirm
O=C(O)CC1(CC(=O)Nc2ccc3sccc3c2)CCCCC1	14	-9	nt	24	-8	nt	nt
CCOC(=O)Nc1ccc2nc(N3CCCCCC3)sc2c1	36	40	0	50*	40*	40*	-29
CCCCNC(=S)N/N=C/c1ccccc1F	35	24	-8	51*	47*	-10	40*
Cc1cccc(-n2ncc3c(NCc4cccnc4)ncnc32)c1	-3	21	-7	-14	4	nt	nt
CCC1(c2ccccc2)ON(c2c(Br)cccc2Br)C1=O (stereo not drawn)	-52	13	-26	78*	71*	56*	-48
C/C(=N\NC(=S)NCCc1ccccc1)c1cccs1	39	29	0	51*	41*	-12	46*
N#C/C(=C\c1ccccc1Cl)C(=O)Nc1ccccn1	33	-2	3	64*	43*	23	42*
COc1cc2c(cc1OC)C1(C)N(CC2)C(C(C)=O)=NN1c1ccc(Cl)cc1 (stereo not drawn)	20	17	nt	28	8	nt	nt
COC(=O)Cn1cnc2c(nnn2-c2ccc(C)cc2)c1=O	13	0	nt	28	6	nt	nt
CC(C)(C)c1cc(C(C)(C)C)cc(S(=O)(=O)CCc2ccccn2)c1	31	3	30	59*	51*	57*	54*
CC(C)=C1SC(N2CCN(c3cccc(Cl)c3)CC2)=NC1=O	-21	34	14	18	-20	nt	nt
CN(Cc1ccccc1)C(=O)c1ccccc1C(=O)OCC(=O)N(Cc1ccccc1)C(C)(C)C	14	1	-11	20	13	nt	nt
CCCCC(=O)N(c1ccc(C(=O)O)cc1)c1nc(-c2ccc(Cl)cc2)c(CC)s1	0	14	-43	5	4	nt	nt
N/C(Cc1ccc([N+](=O)[O-])cc1)=N\OC(=O)c1ccc(Br)cc1	24	18	25	83*	92*	94*	32
Cn1c(SCC(=O)N/N=C/c2ccc([N+](=O)[O-])s2)nnc1-c1ccc(Cl)cc1	23	28	105*	62*	81*	-23	65*
CCn1c(SCC(=O)OC)nnc1-c1c[nH]c2ccccc12	7	-8	6	6	1	nt	nt
COc1ccc(C2CC(c3ccccc3)=NN2c2ccc(Cl)c(C(=O)O)c2)cc1 (stereo not drawn)	10	-2	-31	21	8	nt	nt
COC(=O)c1ccccc1NC(=S)NC(=O)c1ccc(C)cc1	26	2	4	60*	51*	15	45*
COc1cc(/C=C2\CCC/C(=C\c3ccc(O)c(OC)c3)C2=O)ccc1O	38	7	-32	82*	41*	39*	52*
CCOC(=O)Cc1csc(NC(=O)CCCC(=O)O)n1	-10	-3	nt	23	0	nt	nt
CC(NC(=O)c1ccc([N+](=O)[O-])o1)C12CC3CC(CC(C3)C1)C2 (stereo not drawn)	-6	25	-22	61*	45*	59*	-5
CN1CCN(Cc2c(O)ccc3cc(Br)ccc23)CC1	30	25	nt	17	1	nt	nt
NNC(=O)c1n[nH]c2c1CC(C1CCCCC1)CC2 (stereo not drawn)	34	6	10	48	16	nt	nt
CC(=O)N1c2ccc(N=Cc3cc(Br)cc(Br)c3O)cc2CC1C (stereo not drawn)	35	12	nt	84*	73*	28	87*
COc1c(Cl)cccc1-c1cn2ccccc2n1	6	41	30	55*	20	nt	34
SMILES	tim10-1 inh	NALP3 yeast inh	PfHsp90 yeast 2	tim23-1 inh	TIM10 inh	tim10 confirm	tim23-1 confirm
O=C(c1cc(-c2cccs2)on1)N1CCOCC1	4	31	5	8	10	nt	nt
CCOc1cc(/C=N/NC(=O)c2nn(C)cc2Br)ccc1OCc1ccccc1	8	1	-23	10	9	nt	nt
COc1cccc(N/N=C/c2cccc(Br)c2O)c1	23	10	-7	58*	57*	36*	69*
N/C(=N\OC(=O)Nc1ccccc1)c1ncc(C(F)(F)F)cc1Cl	26	-1	-4	45	25	nt	nt
Clc1ccc2c(c1)C(C1=NCCN1)c1ccccc1CS2 (stereo not drawn)	-15	12	-2	2	6	nt	nt
Cc1onc(-c2ccccc2)c1C(=O)OCc1nnc(-c2ccccc2)o1	2	33	-14	20	-27	nt	nt
CCC(C)c1ccc(NC(=O)c2[nH]c(C)c(C(C)=O)c2C)cc1 (stereo not drawn)	40	-4	-13	53*	43*	29	52*
S=C(NCCN1CCOCC1)N/N=C/c1cccs1	-2	15	-11	-3	12	nt	nt
O=C(c1ccc(F)c(S(=O)(=O)N2CCOCC2)c1)N1CCc2ccccc21	15	3	-3	21	2	nt	nt
CCCCn1c(/C=C/c2ccco2)nc2ccccc21	26	8	-6	31	22	nt	nt
CCCCOc1ccc(C(=O)NCC(=O)N2CCN(Cc3ccc4c(c3)OCO4)CC2)cc1	13	9	nt	21	25	nt	nt
Cc1cc(C2CCCCC2)n(O)c(=O)c1	38	29	109*	66*	59*	62*	53*
Cc1cccc(NC(=O)C2C(c3ccccc3)C2(Cl)Cl)c1 (stereo not drawn)	11	38	2	52*	46*	33*	51*
Cc1ccc(S(=O)(=O)NC2CC3CCC2C3)cc1 (stereo not drawn)	-60	36	nt	3	-123	nt	nt
COc1ccc(/C=C/C(=O)Oc2ccc(/C=N/NC(=O)c3ccncc3)cc2)cc1	13	-10	-15	8	-13	nt	nt
COc1cccc(NC(=O)COc2ccc3c(c2)CCC3)c1	-35	28	1	18	9	nt	nt
COc1cccc(/C=N/NC(=O)c2c(C)nc3ccc(Cl)cn23)c1O	26	6	5	59*	48*	65*	58*
CCCC(=O)NC(=S)Nc1ccccc1N1CCOCC1	34	-1	19	28	22	nt	nt
Nc1ccc(-c2nc3ncccc3o2)c(O)c1	1	48	-10	58*	50*	43*	65*
CC1(C)CCC[C@]2(C)C(CS(=O)c3ccccc3)=C(C=O)CC[C@@H]12 (stereo partly drawn)	29	22	-12	67*	49*	47*	55*
CCOc1cc(Br)c(C(C)NC(=O)c2cccnc2)cc1OCC (stereo not drawn)	-2	4	nt	15	-2	nt	nt
Cc1ccc(C2=Nc3ccccc3N(C(=O)c3ccccc3)C(C)C2)cc1 (stereo not drawn)	39	8	24	52*	33	nt	41*
